# Reference: publication PMC10668032, “Altered binding affinity of SIX1-Q177R correlates with enhanced WNT5A and WNT pathway effector expression in Wilms tumor”
# Over roughly 33,000 sequences, “e-score” has its median near -0.053; the highest 2% begin near 0.38. This is one part of a sample in which the highest values are shown more often than they occur.
# Target: T1, SIX1 homeodomain (reference allele) (human, UniProt Q15475 108-198)
# T1 sequence: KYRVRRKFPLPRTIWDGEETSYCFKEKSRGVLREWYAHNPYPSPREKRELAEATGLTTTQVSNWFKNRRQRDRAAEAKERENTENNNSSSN
# Assay: universal protein binding microarray; Universal all-10-mer PBM (8x60K, AMADID 030236), 300 nM GST-tagged protein, Alexa Fluor 488 anti-GST; buffer, salt, pH and temperature not stated (as in Berger); high values mean tight binding
# Conditions: protein: ivt; tags: N-terminal GST; dsDNA, one strand shown
# Procedure, shortened: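 Homeodomains carrying a GST tag were produced by in vitro transcription/translation, then quantified by anti-GST western blot against a recombinant GST standard curve. Duplicate applications at 300 nM final concentration were made to universal 'all 10-mer' protein binding microarrays in 8×60K format. The Universal PBM Analysis Suite was used to express binding as 8-mer E-scores.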
row,Sequence,binding signal
1,ATGATATG,0.472 ± 0.0175 E-score
2,GATGAGAC,0.20672 ± 0.00017 E-score
3,AATACCGT,0.318 ± 0.04 E-score
4,GGCTGATA,0.422 ± 0.00103 E-score
5,GGATGAGA,0.212 ± 0.0038 E-score
6,CACCCCTC,0.251 ± 0.0895 E-score
7,TACACTGA,0.178 ± 0.0145 E-score
8,CGGTATAC,0.393 ± 0.00578 E-score
9,CCATCTAC,0.161 ± 0.00787 E-score
10,ATAGTATA,0.29 ± 0.0405 E-score
11,ATACCGTG,0.384 ± 0.0192 E-score
12,CATAACAC,0.161 ± 0.0101 E-score
13,ATATAGCC,0.25 ± 0.032 E-score
14,AATCGGAT,0.253 ± 0.0252 E-score
15,CGGGTGTC,0.439 ± 0.025 E-score
16,TATCCTCA,0.37 ± 0.037 E-score
17,ATATATCC,0.438 ± 0.0246 E-score
18,GATATTCC,0.376 ± 0.0303 E-score
19,CCCGTCTC,0.205 ± 0.0534 E-score
20,TACTCGCA,0.154 ± 0.0249 E-score
21,ATACCATG,0.362 ± 0.0283 E-score
22,GCAGGAGA,0.153 ± 0.0104 E-score
23,ATGAGAAG,0.176 ± 0.0788 E-score
24,GACACACC,0.165 ± 0.101 E-score
25,TACCCGCA,0.161 ± 0.0756 E-score

row,Sequence,binding signal
1,CATCCCCC,0.199 ± 0.0656 E-score
2,ACTATCGC,0.2364 ± 0.00196 E-score
3,ATCACTTA,0.273 ± 0.0813 E-score
4,CGGATTGC,0.23 ± 0.0242 E-score
5,GTATGAAC,0.208 ± 0.0436 E-score
6,GAGATACA,0.332 ± 0.0042 E-score
7,GTGCGATA,0.36 ± 0.0111 E-score
8,ATATTCCC,0.305 ± 0.0527 E-score
9,ATCATGCA,0.225 ± 0.0116 E-score
10,ATACCCGG,0.407 ± 0.0266 E-score
11,CAGGGATA,0.328 ± 0.0119 E-score
12,AGATCCTC,0.329 ± 0.0109 E-score
13,CCGTATCC,0.438 ± 0.0211 E-score
14,AAGATATT,0.214 ± 0.124 E-score
15,ACAGTATA,0.287 ± 0.0542 E-score
16,ATCCGGCC,0.316 ± 0.022 E-score
17,ACATGATA,0.426 ± 0.0281 E-score
18,ACCCATCT,0.204 ± 0.0603 E-score
19,CTATCCCC,0.321 ± 0.0256 E-score
20,TACACGGA,0.173 ± 0.0418 E-score
21,GCGACACC,0.412 ± 0.0314 E-score
22,CCAGATCA,0.39 ± 0.0106 E-score
23,CCGATCCA,0.29 ± 0.0686 E-score
24,ACACCACT,0.378 ± 0.0238 E-score
25,CAGATCTG,0.216 ± 0.124 E-score

row,Sequence,binding signal
1,TATTGCGA,0.232 ± 0.0343 E-score
2,ATCGCTGA,0.226 ± 0.0497 E-score
3,ATTGACAC,0.3147 ± 0.00157 E-score
4,GCGTATCA,0.481 ± 0.00534 E-score
5,CCATCTGA,0.259 ± 0.0253 E-score
6,ATCAGTTA,0.182 ± 0.0174 E-score
7,CACCGGCA,0.188 ± 0.0219 E-score
8,AAATGAGA,0.16 ± 0.0635 E-score
9,CGATAGGC,0.175 ± 0.0335 E-score
10,CGAGACAC,0.176 ± 0.0324 E-score
11,AGATCACT,0.385 ± 0.0244 E-score
12,GATAGCCC,0.303 ± 0.0137 E-score
13,GATCTGGC,0.295 ± 0.0253 E-score
14,CCCATCCC,0.154 ± 0.0727 E-score
15,ACACCATA,0.302 ± 0.022 E-score
16,ATATGACC,0.189 ± 0.0241 E-score
17,CGGAGATA,0.314 ± 0.0255 E-score
18,ATCGCATC,0.3271 ± 0.00246 E-score
19,ATAGAATA,0.162 ± 0.00811 E-score
20,AGACCCCG,0.23 ± 0.085 E-score
21,GGGGATTA,0.302 ± 0.0187 E-score
22,ATAGCGGC,0.194 ± 0.00861 E-score
23,CGTATATA,0.253 ± 0.0289 E-score
24,CCGATAAC,0.239 ± 0.00451 E-score
25,ATATCACG,0.456 ± 0.0263 E-score

row,Sequence,binding signal
1,ATCTGGGC,0.24 ± 0.0045 E-score
2,AAGGTATC,0.472 ± 0.0103 E-score
3,CAATATCA,0.306 ± 0.111 E-score
4,ATCGGGTG,0.32 ± 0.0738 E-score
5,ATCAGGGG,0.307 ± 0.019 E-score
6,ACGTGATA,0.344 ± 0.0436 E-score
7,ATCGGGGG,0.223 ± 0.00524 E-score
8,ACACCTAG,0.231 ± 0.0166 E-score
9,ATCCCGAC,0.238 ± 0.0448 E-score
10,GGATCATA,0.433 ± 0.0211 E-score
11,AAACACCC,0.253 ± 0.0462 E-score
12,ATACCGCA,0.4061 ± 0.00272 E-score
13,AATACTCT,0.257 ± 0.089 E-score
14,ATCCCAAC,0.189 ± 0.0265 E-score
15,GGATCCCA,0.37 ± 0.0601 E-score
16,GGGGATAC,0.44 ± 0.0287 E-score
17,ATGCATCA,0.198 ± 0.0685 E-score
18,GTGTCCCA,0.204 ± 0.0515 E-score
19,AAGGATAC,0.405 ± 0.0292 E-score
20,TATTATCA,0.187 ± 0.0898 E-score
21,ATCTCCCG,0.222 ± 0.0116 E-score
22,CGATATAA,0.243 ± 0.0501 E-score
23,ATCAACCC,0.3364 ± 0.0021 E-score
24,CTATCTCC,0.217 ± 0.0476 E-score
25,ATAGCCTG,0.205 ± 0.031 E-score

row,Sequence,binding signal
1,CTGATCCA,0.357 ± 0.0346 E-score
2,CCGGATCG,0.417 ± 0.0468 E-score
3,ACCATCCG,0.23 ± 0.0704 E-score
4,GTATCCGA,0.426 ± 0.0105 E-score
5,AGCTCGAT,0.227 ± 0.00607 E-score
6,GGCGGATA,0.403 ± 0.0134 E-score
7,AATACCCA,0.2902 ± 0.00209 E-score
8,ATAGTCTC,0.151 ± 0.0259 E-score
9,TACCCCTA,0.34 ± 0.00513 E-score
10,GAAATATC,0.262 ± 0.0623 E-score
11,ATCCCTCC,0.329 ± 0.0164 E-score
12,CGAAGATC,0.202 ± 0.00878 E-score
13,TCGTATCA,0.45 ± 0.0228 E-score
14,CGGTATAG,0.216 ± 0.0268 E-score
15,AGGGTATG,0.28 ± 0.0175 E-score
16,TCATCGGA,0.176 ± 0.0293 E-score
17,AGTCTGAT,0.19 ± 0.0144 E-score
18,ACAGGATA,0.236 ± 0.0392 E-score
19,GGGGTATA,0.441 ± 0.0155 E-score
20,ATATCGTA,0.402 ± 0.0509 E-score
21,ATATCGGA,0.427 ± 0.0311 E-score
22,ACACGATC,0.266 ± 0.019 E-score
23,CGTATCAG,0.465 ± 0.00812 E-score
24,GATATCTA,0.392 ± 0.0618 E-score
25,GGTGTTAA,0.301 ± 0.0173 E-score

row,Sequence,binding signal
1,GATAGCAC,0.236 ± 0.0609 E-score
2,ATCATGGC,0.209 ± 0.00482 E-score
3,CACCTATC,0.266 ± 0.0455 E-score
4,CACGATAC,0.438 ± 0.0144 E-score
5,CTATCGAA,0.228 ± 0.0495 E-score
6,CGATGATA,0.445 ± 0.0281 E-score
7,ATCTCAAC,0.233 ± 0.0413 E-score
8,ACGTATTG,0.211 ± 0.0377 E-score
9,AACGATCT,0.176 ± 0.00697 E-score
10,GTATTGTA,0.272 ± 0.0188 E-score
11,AAGGTATT,0.248 ± 0.0945 E-score
12,ACGGATAA,0.216 ± 0.0405 E-score
13,CGGGTATC,0.487 ± 0.00716 E-score
14,ATAGGCGG,0.1969 ± 0.00138 E-score
15,ATACCTAT,0.398 ± 0.0488 E-score
16,CTCAATAC,0.259 ± 0.0252 E-score
17,CTATCTCA,0.256 ± 0.0685 E-score
18,AACGGGAT,0.243 ± 0.0163 E-score
19,CACACCCC,0.26 ± 0.0792 E-score
20,CACTGATC,0.284 ± 0.00727 E-score
21,ATCACTGG,0.215 ± 0.00955 E-score
22,GATCGCCC,0.379 ± 0.00824 E-score
23,CGTGACAC,0.2472 ± 0.00208 E-score
24,GATCTTGA,0.269 ± 0.0237 E-score
25,CAGGTGTC,0.394 ± 0.0354 E-score

row,Sequence,binding signal
1,CATTGATA,0.391 ± 0.0167 E-score
2,GGATCCAC,0.317 ± 0.0719 E-score
3,GGATACGA,0.36 ± 0.00395 E-score
4,TACCTATA,0.289 ± 0.0262 E-score
5,AATACTAC,0.181 ± 0.00602 E-score
6,GATCCATC,0.364 ± 0.0371 E-score
7,TAAGGATA,0.276 ± 0.0458 E-score
8,CTCCGGTA,0.244 ± 0.0299 E-score
9,ATGGATCA,0.383 ± 0.00801 E-score
10,ATATTATA,0.333 ± 0.0863 E-score
11,GGTATCAA,0.486 ± 0.00747 E-score
12,CGATATCC,0.476 ± 0.0109 E-score
13,GTAATATA,0.226 ± 0.0387 E-score
14,AAGATCAA,0.201 ± 0.0668 E-score
15,GAGATCAA,0.31 ± 0.0391 E-score
16,ATCGTGGG,0.163 ± 0.0327 E-score
17,AACATATA,0.235 ± 0.0646 E-score
18,GATACAAA,0.252 ± 0.0232 E-score
19,ATCATTTG,0.244 ± 0.0909 E-score
20,ACAGTGAT,0.199 ± 0.0229 E-score
21,GATAGTGA,0.231 ± 0.0159 E-score
22,GAACGATC,0.236 ± 0.00301 E-score
23,ATACTGGA,0.325 ± 0.00489 E-score
